According to PubChem BioAssay (NCI):
This is part of a sample that, as a whole, favours compounds with a hit. Of some 83,000 tested, about 20% had one in any assay.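 In brief: 96-well plates, 48 h treatment, single concentration, percent growth endpoint.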 A number with no mark means an inactive call. The source made the active and inactive calls. Rule for the calls: active = growth percent below 10; inactive = the rest.

How the values were obtained:
Assay in all cases: NCI-60 one-dose screen, 48 h (100 = growth as untreated, 0 = no growth, -100 = all killed)
Conditions in all cases: 10 µM unless noted
SR leukemia = system: SR leukemia
RPMI-8226 leukemia = system: RPMI-8226 leukemia
OVCAR-8 ovarian = system: OVCAR-8 ovarian
OVCAR-5 ovarian = system: OVCAR-5 ovarian
OVCAR-4 ovarian = system: OVCAR-4 ovarian
SK-OV-3 ovarian = system: SK-OV-3 ovarian
IGROV1 ovarian = system: IGROV1 ovarian
OVCAR-3 ovarian = system: OVCAR-3 ovarian
HS 578T breast = system: HS 578T breast
NCI/ADR-RES ovarian = system: NCI/ADR-RES ovarian
T-47D breast = system: T-47D breast
BT-549 breast = system: BT-549 breast
MDA-MB-435 melanoma = system: MDA-MB-435 melanoma
SW-620 colon = system: SW-620 colon
MCF7 breast = system: MCF7 breast
HCT-116 colon = system: HCT-116 colon
HCC-2998 colon = system: HCC-2998 colon
KM12 colon = system: KM12 colon

SMILES | growth (SR leukemia) | growth (RPMI-8226 leukemia) | growth (OVCAR-8 ovarian) | growth (OVCAR-5 ovarian) | growth (OVCAR-4 ovarian) | growth (SK-OV-3 ovarian) | growth (IGROV1 ovarian) | growth (OVCAR-3 ovarian) | growth (HS 578T breast) | growth (NCI/ADR-RES ovarian) | growth (T-47D breast) | growth (BT-549 breast) | growth (MDA-MB-435 melanoma) | growth (SW-620 colon) | growth (MCF7 breast) | growth (HCT-116 colon) | growth (HCC-2998 colon) | growth (KM12 colon)
COc1cccc(Nc2nccc(Nc3ccc4[nH]ncc4c3)n2)c1 | -11.5% (active) | -39.6% (active) | -80.5% (active) | 32.9% | -59.6% (active) | 15.3% | -24.2% (active) | -61.5% (active) | 23.9% | -11.4% (active) | -51.9% (active) | -15.9% (active) | -78.4% (active) | -69.3% (active) | -50.6% (active) | -87% (active) | -7.35% (active) | -44.3% (active)
O=C(Nc1cccc(C(F)(F)F)c1)Nc1cccc(C(F)(F)F)c1 | -22.6% (active) | -10.5% (active) | 4.98% (active) | 25.3% | 23.9% | -15.3% (active) | 26.8% | 14.4% | 8.56% (active) | 7.46% (active) | -4.96% (active) | 0.669% (active) | 9.11% (active) | 15.2% | 5.26% (active) | -10.8% (active) | 11.8% | 4.98% (active)
O=Cc1c[nH]c2ccc(-c3csc4ccccc34)cc12 | 6.86% (active) | 27.8% | 27.6% | 86.3% | 94.2% | 49.4% | 20.5% | 23.8% | 40.4% | 12.3% | 70.7% | 38.5% | -17.5% (active) | 15.6% | 40.2% | 21.2% | 13.4% | 2.08% (active)
C=C(C)[C@@H]1CC[C@]2(C(=O)NC3CCCCC3)CC[C@]3(C)[C@H](CC[C@@H]4[C@@]5(C)CCCNC(C)(C)[C@@H]5CC[C@]43C)[C@@H]12 | -22.5% (active) | -32.5% (active) | -16.7% (active) | 82.8% | 44.6% | 95.8% | 55.1% | 64.8% | 78.8% | 57.7% | -32.8% (active) | 85.4% | 6.98% (active) | -76.1% (active) | 16.5% | -13.8% (active) | -16% (active) | 16.7%
Cc1ccc(-c2cc(-c3ccccc3C)[nH]c(=O)c2C#N)s1 | 118% | 97.5% | 95.5% | 93.4% | 85.1% | 111% | 80.4% | 94.5% | 82.8% | 96.8% | 86.5% | 79.4% | 94.9% | 95.6% | 89% | 91.8% | 111% | 95.3%
C=C1C(=O)O[C@H]2[C@H]1CC/C(CNC(=O)/C=C/c1ccc(Cl)cc1Cl)=C\CC[C@@]1(C)O[C@@H]21 | -28.8% (active) | -33.1% (active) | -28.7% (active) | -31.9% (active) | -52.7% (active) | 20.3% | -32.7% (active) | -100% (active) | -4.31% (active) | 2.07% (active) | -61.2% (active) | -53.1% (active) | 4.95% (active) | -51.6% (active) | -59.9% (active) | -73.9% (active) | -93.3% (active) | 20%
COc1cc(/C=C/C(=O)c2ccc(Nc3nc(Nc4ccc(F)cc4)nc(Nc4ccc(Cl)cc4)n3)cc2)cc(OC)c1OC | -5.99% (active) | -47.5% (active) | 31.7% | 81.3% | 31.8% | 105% | 54.8% | 190% | 59.1% | 38.9% | 61.9% | 54.8% | 69.3% | 35.3% | 28.5% | 22.9% | -1.48% (active) | 56%
CNC(=O)c1cc(Oc2ccc3nc(Nc4ccc(Cl)c(C(F)(F)F)c4)ccc3c2)ccn1 | 30% | 53.8% | 58.4% | 91.8% | 56.3% | 93.3% | 83.8% | 61.5% | 77.8% | 65.5% | 43.5% | 83.1% | 52.3% | 104% | 42.7% | 45.1% | 65.5% | 52.7%
